The supplement of paper PMC10849652
The full data set covers some 8,800 targets. This sample favours those with a hit. About 0.5% of all pairs of compound and target were hits.

How the values were obtained:
Assay in all cases: log2 fold change, soluble protein after heating vs DMSO (PISA); higher = thermal stabilisation; K562 lysate, 10 uM; active = over 0.2 and 3.5 SD of the protein, either way, in both replicates (recomputed)
alvocidib = compound: CN1CC[C@H](c2c(O)cc(O)c3c(=O)cc(-c4ccccc4Cl)oc23)[C@H](O)C1 [alvocidib]
Method in brief: (§1)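 Pellets of K562 cells were dounce-homogenised in PBS pH 7.4 with 1 mM MgCl2, and the crude extract was held at 1 mg/mL protein for a 30 min treatment with 10 μM compound. Aliquots were heated for 3 min over 48°C-58°C and pooled before NP-40 was added to 0.5% at 4°C. The supernatant from 21,000xg for 90 min was quantified by TMTpro 16plex LC-MS/MS with channel sums equalised. Values are reported from duplicates as log-two fold change in thermal stability relative to solvent controls.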

Tubastatin A = compound: CN1CCc2c(c3ccccc3n2Cc2ccc(C(=O)NO)cc2)C1 [Tubastatin A]
Method in brief: as §1

[1] = compound: CNC(=O)C1=CC=CC=C1NC2=NC(=NC=C2Cl)NC3=C(C=C(C=C3)N4CCOCC4)OC
Method in brief: as §1

defactinib = compound: CNC(=O)c1ccc(Nc2ncc(C(F)(F)F)c(NCc3nccnc3N(C)S(C)(=O)=O)n2)cc1 [defactinib]
Method in brief: as §1

[2] = compound: CNc1nc(-c2ccc3c(N)n[nH]c3c2)cc(N2C[C@@H](C(=O)NC3CCCCC3)CC[C@H]2C)n1
Method in brief: as §1

encorafenib = compound: COC(=O)N[C@@H](C)CNc1nccc(-c2cn(C(C)C)nc2-c2cc(Cl)cc(NS(C)(=O)=O)c2F)n1 [encorafenib]
Method in brief: as §1

[3] = compound: COC(=O)[C@H](CCSC)NC(=O)C1=C(C=C(C=C1)NC[C@H](CS)N)C2=CC=CC=C2
Method in brief: as §1

alisertib = compound: COc1cc(Nc2ncc3c(n2)-c2ccc(Cl)cc2C(c2c(F)cccc2OC)=NC3)ccc1C(=O)O [alisertib]
Method in brief: as §1

[4] = compound: COc1cc2nc(-c3cc(F)ccc3O)nc(N[C@@H]3CNC[C@H]3C(C)(C)O)c2cc1OC
Method in brief: as §1

gefitinib = compound: COc1cc2ncnc(Nc3ccc(F)c(Cl)c3)c2cc1OCCCN1CCOCC1 [gefitinib]
Method in brief: as §1

lapatinib = compound: CS(=O)(=O)CCNCc1ccc(-c2ccc3ncnc(Nc4ccc(OCc5cccc(F)c5)c(Cl)c4)c3c2)o1 [lapatinib]
Method in brief: as §1

pictilisib = compound: CS(=O)(=O)N1CCN(Cc2cc3nc(-c4cccc5[nH]ncc45)nc(N4CCOCC4)c3s2)CC1 [pictilisib]
Method in brief: as §1

crizotinib = compound: C[C@@H](Oc1cc(-c2cnn(C3CCNCC3)c2)cnc1N)c1c(Cl)ccc(F)c1Cl [crizotinib]
Method in brief: as §1

[5] = compound: C[C@H](C1=CC=C(C=C1)C(=O)NC2=C3C=CNC3=NC=C2)N
Method in brief: as §1

duvelisib = compound: C[C@H](Nc1ncnc2nc[nH]c12)c1cc2cccc(Cl)c2c(=O)n1-c1ccccc1 [duvelisib]
Method in brief: as §1

gandotinib = compound: Cc1cc(Nc2cc(CN3CCOCC3)c3nc(C)c(Cc4ccc(Cl)cc4F)n3n2)n[nH]1 [gandotinib]
Method in brief: as §1

tozasertib = compound: Cc1cc(Nc2cc(N3CCN(C)CC3)nc(Sc3ccc(NC(=O)C4CC4)cc3)n2)n[nH]1 [tozasertib]
Method in brief: as §1

doramapimod = compound: Cc1ccc(-n2nc(C(C)(C)C)cc2NC(=O)Nc2ccc(OCCN3CCOCC3)c3ccccc23)cc1 [doramapimod]
Method in brief: as §1

bafetinib = compound: Cc1ccc(NC(=O)c2ccc(CN3CC[C@H](N(C)C)C3)c(C(F)(F)F)c2)cc1Nc1nccc(-c2cncnc2)n1 [bafetinib]
Method in brief: as §1

[6] = compound: Cc1cccc(CC(=O)N2CCc3c2ccc(-c2cn(C)c4ncnc(N)c24)c3F)n1
Method in brief: as §1

Measured: log2 fold change

TPX2 (UniProt Q9ULW0)
Sequence of UniProt Q9ULW0 (Q9ULW0 whole entry, looked up): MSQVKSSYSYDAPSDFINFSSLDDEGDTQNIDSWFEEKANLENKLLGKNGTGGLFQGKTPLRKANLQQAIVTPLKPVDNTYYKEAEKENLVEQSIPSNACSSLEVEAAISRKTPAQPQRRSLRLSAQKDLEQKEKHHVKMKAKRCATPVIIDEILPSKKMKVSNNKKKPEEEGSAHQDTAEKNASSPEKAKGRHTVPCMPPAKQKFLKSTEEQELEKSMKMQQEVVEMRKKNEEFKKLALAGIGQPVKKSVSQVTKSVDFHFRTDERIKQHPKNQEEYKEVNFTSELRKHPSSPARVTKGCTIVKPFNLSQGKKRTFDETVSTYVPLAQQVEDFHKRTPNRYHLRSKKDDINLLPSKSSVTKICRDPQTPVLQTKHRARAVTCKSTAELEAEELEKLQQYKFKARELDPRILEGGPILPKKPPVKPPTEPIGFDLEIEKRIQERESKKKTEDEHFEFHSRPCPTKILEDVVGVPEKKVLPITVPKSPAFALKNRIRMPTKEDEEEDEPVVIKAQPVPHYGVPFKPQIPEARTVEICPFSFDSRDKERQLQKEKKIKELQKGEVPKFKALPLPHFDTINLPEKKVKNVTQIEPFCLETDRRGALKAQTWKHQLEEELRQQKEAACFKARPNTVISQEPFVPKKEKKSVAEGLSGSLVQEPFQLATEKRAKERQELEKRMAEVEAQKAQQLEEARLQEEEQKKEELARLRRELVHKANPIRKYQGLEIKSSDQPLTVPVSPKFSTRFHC
inactive: alvocidib -0.002 | Tubastatin A -0.129 | [1] 0.014 | defactinib 0.01 | [2] 0.045 | encorafenib 0.041 | alisertib 0.043 | [4] -0.027 | gefitinib 0.012 | lapatinib 0.008 | pictilisib 0.032 | crizotinib 0.023 | [5] 0.01 | duvelisib 0.002 | gandotinib 0.04 | tozasertib -0.003 | doramapimod 0.049 | bafetinib -0.023 | [6] -0.011
active: [3] -0.215

TMOD1 (UniProt P28289)
inactive: alvocidib 0.017 | Tubastatin A -0.081 | [1] 0.042 | defactinib 0.046 | [2] -0.009 | encorafenib -0.004 | [3] -0.002 | alisertib 0.014 | [4] 0.016 | gefitinib -0.008 | lapatinib 0 | pictilisib -0.032 | crizotinib -0.011 | [5] 0.039 | duvelisib -0.008 | gandotinib -0.059 | tozasertib 0.026 | doramapimod 0.019 | bafetinib -0.004 | [6] -0.029

UBR5 (UniProt O95071)
inactive: alvocidib -0.011 | Tubastatin A -0.084 | [1] 0.002 | defactinib 0.016 | [2] 0 | encorafenib 0.025 | [3] -0.044 | alisertib -0.028 | [4] -0.005 | gefitinib 0.014 | lapatinib -0.003 | pictilisib -0.009 | crizotinib -0.055 | [5] -0.01 | duvelisib -0.004 | gandotinib -0.018 | tozasertib 0.001 | doramapimod 0.012 | bafetinib -0.047 | [6] 0.046

UBE2D1 (UniProt P51668)
inactive: alvocidib 0.003 | Tubastatin A -0.045 | [1] 0.06 | defactinib 0.028 | [2] -0.027 | encorafenib -0.025 | [3] -0.042 | alisertib 0.028 | [4] -0.036 | gefitinib 0.106 | lapatinib 0.052 | pictilisib 0.043 | crizotinib 0.01 | [5] -0.012 | duvelisib 0.031 | gandotinib -0.047 | tozasertib 0.081 | doramapimod 0.038 | bafetinib -0.058 | [6] -0.033

TRAPPC12 (UniProt Q8WVT3)
Sequence of UniProt Q8WVT3 (Q8WVT3 whole entry, looked up): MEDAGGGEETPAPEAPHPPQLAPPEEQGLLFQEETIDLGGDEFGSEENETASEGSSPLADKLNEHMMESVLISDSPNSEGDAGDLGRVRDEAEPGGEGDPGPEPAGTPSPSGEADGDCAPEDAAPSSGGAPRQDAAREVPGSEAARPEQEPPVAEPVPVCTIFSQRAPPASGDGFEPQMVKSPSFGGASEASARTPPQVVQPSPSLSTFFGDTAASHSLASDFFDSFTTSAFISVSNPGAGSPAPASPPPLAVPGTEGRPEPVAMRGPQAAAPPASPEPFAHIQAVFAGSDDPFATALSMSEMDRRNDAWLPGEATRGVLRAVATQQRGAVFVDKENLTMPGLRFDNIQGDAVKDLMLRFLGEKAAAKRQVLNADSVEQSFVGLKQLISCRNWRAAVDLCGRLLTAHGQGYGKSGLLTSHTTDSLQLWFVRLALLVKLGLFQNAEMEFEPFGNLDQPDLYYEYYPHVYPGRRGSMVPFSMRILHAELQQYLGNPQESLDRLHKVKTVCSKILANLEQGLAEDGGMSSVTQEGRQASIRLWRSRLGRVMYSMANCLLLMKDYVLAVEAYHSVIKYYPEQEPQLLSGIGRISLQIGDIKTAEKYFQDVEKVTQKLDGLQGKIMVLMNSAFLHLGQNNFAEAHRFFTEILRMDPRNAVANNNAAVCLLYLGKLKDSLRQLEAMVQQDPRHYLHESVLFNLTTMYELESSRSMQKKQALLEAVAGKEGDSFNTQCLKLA
inactive: alvocidib -0.009 | Tubastatin A -0.079 | [1] 0.063 | defactinib 0.002 | [2] -0.039 | encorafenib 0.065 | [3] 0.057 | alisertib 0.034 | [4] 0.01 | gefitinib 0.022 | lapatinib 0.02 | pictilisib -0.017 | crizotinib -0.033 | [5] -0.017 | duvelisib 0.012 | gandotinib -0.042 | tozasertib -0.029 | doramapimod -0.036 | bafetinib -0.039 | [6] 0.048

TPM3 (UniProt P06753)
inactive: alvocidib 0.048 | Tubastatin A 0.049 | [1] -0.015 | defactinib 0.044 | [2] -0.003 | encorafenib -0.048 | [3] -0.02 | alisertib -0.007 | [4] 0 | gefitinib 0.008 | lapatinib 0.014 | pictilisib 0.005 | crizotinib 0.022 | [5] 0.123 | duvelisib 0.009 | gandotinib -0.039 | tozasertib -0.003 | doramapimod -0.022 | bafetinib 0.052 | [6] -0.088

TRIM44 (UniProt Q96DX7)
Sequence of UniProt Q96DX7 (Q96DX7 whole entry, looked up): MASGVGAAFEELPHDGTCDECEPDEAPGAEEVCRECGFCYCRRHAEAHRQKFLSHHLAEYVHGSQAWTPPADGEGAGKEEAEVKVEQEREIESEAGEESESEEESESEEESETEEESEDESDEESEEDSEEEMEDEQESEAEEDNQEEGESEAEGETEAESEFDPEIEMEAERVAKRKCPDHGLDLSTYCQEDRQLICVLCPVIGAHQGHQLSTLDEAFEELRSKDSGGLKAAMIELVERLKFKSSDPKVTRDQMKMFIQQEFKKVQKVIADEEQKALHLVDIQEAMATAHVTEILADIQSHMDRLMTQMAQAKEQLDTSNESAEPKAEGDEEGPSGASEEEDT
inactive: alvocidib 0 | Tubastatin A -0.013 | [1] 0.057 | defactinib -0.045 | [2] 0.04 | encorafenib -0.047 | [3] -0.034 | alisertib 0.041 | [4] -0.121 | gefitinib 0.088 | pictilisib -0.11 | crizotinib -0.018 | [5] 0.04 | duvelisib 0.007 | gandotinib 0.01 | tozasertib -0.04 | doramapimod 0.013 | bafetinib 0.031 | [6] -0.075
active: lapatinib -0.242

TECR (UniProt Q9NZ01)
Sequence of UniProt Q9NZ01 (Q9NZ01 whole entry, looked up): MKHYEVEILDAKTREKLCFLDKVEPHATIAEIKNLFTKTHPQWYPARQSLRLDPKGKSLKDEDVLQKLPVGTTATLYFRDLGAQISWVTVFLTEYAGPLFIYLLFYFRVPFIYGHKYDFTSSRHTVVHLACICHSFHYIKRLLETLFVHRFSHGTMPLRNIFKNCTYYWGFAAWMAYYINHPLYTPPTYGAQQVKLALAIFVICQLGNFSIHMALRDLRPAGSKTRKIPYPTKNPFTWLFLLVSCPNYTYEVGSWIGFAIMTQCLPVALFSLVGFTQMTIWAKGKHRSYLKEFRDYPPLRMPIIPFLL
active: gandotinib -0.448
inactive: alvocidib 0.05 | Tubastatin A -0.015 | [1] -0.046 | defactinib 0.052 | [2] -0.008 | encorafenib 0.068 | [3] -0.104 | alisertib 0.053 | [4] 0.048 | gefitinib -0.008 | lapatinib -0.082 | pictilisib -0.032 | crizotinib -0.138 | [5] 0.011 | duvelisib -0.056 | tozasertib 0.056 | doramapimod -0.045 | bafetinib -0.049 | [6] 0.015

UBR3 isoform 4 (UniProt Q6ZT12)
Sequence of UniProt Q6ZT12 (Q6ZT12 whole entry, looked up): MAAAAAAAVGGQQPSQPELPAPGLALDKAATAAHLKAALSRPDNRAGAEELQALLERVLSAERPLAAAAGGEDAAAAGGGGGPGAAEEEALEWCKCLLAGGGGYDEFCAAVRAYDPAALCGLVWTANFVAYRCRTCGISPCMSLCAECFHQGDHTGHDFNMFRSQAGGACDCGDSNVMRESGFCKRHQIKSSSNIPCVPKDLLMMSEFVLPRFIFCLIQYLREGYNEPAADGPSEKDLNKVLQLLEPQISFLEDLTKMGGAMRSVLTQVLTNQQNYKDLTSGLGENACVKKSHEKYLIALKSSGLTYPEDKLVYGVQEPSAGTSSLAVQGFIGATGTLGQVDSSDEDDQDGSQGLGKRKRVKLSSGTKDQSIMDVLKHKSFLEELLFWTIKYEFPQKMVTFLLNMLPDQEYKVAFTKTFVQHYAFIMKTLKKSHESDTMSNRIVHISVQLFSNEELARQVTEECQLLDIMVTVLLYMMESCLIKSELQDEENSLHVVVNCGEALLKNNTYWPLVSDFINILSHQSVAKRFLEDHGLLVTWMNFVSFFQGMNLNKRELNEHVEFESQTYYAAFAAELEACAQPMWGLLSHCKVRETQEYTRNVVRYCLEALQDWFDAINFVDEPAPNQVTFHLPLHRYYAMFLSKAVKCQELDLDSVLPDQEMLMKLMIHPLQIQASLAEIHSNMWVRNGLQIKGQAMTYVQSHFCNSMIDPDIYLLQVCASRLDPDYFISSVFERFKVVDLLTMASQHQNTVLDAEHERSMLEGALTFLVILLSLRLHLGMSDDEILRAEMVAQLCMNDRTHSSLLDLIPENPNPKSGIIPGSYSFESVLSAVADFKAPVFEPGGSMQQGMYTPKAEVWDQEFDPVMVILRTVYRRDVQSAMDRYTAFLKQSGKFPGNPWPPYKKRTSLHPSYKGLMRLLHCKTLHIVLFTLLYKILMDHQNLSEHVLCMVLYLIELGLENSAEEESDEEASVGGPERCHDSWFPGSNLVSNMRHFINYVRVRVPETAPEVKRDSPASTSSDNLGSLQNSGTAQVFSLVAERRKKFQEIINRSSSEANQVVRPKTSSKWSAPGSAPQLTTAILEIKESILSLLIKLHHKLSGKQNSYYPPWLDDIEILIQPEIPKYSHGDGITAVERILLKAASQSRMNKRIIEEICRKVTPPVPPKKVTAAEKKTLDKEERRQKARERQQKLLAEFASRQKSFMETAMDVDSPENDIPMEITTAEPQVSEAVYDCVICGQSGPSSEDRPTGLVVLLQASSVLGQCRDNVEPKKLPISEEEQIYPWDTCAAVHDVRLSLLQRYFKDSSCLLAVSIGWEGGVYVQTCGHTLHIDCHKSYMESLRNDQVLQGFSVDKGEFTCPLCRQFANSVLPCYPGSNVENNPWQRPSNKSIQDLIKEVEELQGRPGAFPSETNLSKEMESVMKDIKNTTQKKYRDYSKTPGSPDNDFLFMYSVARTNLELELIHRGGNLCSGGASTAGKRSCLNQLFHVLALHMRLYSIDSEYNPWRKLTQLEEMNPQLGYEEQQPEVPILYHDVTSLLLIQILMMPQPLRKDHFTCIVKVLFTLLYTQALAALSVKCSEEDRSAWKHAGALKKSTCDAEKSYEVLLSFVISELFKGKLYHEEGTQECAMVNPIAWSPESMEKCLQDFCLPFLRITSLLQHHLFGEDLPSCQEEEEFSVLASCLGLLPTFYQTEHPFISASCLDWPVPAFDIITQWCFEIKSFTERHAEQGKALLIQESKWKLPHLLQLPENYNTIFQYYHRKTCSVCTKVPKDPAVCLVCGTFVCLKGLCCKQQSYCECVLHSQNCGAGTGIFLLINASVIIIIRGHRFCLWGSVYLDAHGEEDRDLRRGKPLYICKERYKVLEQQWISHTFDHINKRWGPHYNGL
inactive: alvocidib 0.012 | Tubastatin A -0.155 | [1] 0.074 | defactinib -0.062 | [2] -0.03 | encorafenib -0.006 | [3] 0.054 | alisertib -0.005 | [4] 0.005 | gefitinib 0.018 | lapatinib -0.003 | pictilisib 0.01 | crizotinib -0.092 | [5] -0.006 | duvelisib -0.003 | gandotinib -0.046 | tozasertib 0.06 | doramapimod 0.015 | bafetinib -0.042 | [6] 0.05

TMEM263 (UniProt Q8WUH6)
inactive: alvocidib 0.013 | Tubastatin A 0.266 | [1] 0.116 | defactinib 0.213 | [2] -0.013 | encorafenib 0.285 | [3] 0.154 | alisertib 0.202 | [4] 0.398 | gefitinib 0.222 | lapatinib 0.149 | pictilisib 0.015 | crizotinib 0.06 | [5] -0.072 | duvelisib 0.02 | gandotinib 0.178 | tozasertib -0.066 | doramapimod 0.112 | bafetinib -0.028 | [6] 0.208

TPP2 (UniProt P29144)
inactive: alvocidib 0.018 | Tubastatin A -0.028 | [1] -0.014 | defactinib -0.014 | [2] -0.03 | encorafenib 0 | [3] 0.068 | alisertib -0.02 | [4] 0 | gefitinib 0.008 | lapatinib -0.007 | pictilisib 0.014 | crizotinib -0.009 | [5] 0.035 | duvelisib 0.011 | gandotinib -0.011 | tozasertib -0.009 | doramapimod 0.007 | bafetinib -0.008 | [6] -0.011

TBC1D2B (UniProt Q9UPU7)
Sequence of UniProt Q9UPU7 (Q9UPU7 whole entry, looked up): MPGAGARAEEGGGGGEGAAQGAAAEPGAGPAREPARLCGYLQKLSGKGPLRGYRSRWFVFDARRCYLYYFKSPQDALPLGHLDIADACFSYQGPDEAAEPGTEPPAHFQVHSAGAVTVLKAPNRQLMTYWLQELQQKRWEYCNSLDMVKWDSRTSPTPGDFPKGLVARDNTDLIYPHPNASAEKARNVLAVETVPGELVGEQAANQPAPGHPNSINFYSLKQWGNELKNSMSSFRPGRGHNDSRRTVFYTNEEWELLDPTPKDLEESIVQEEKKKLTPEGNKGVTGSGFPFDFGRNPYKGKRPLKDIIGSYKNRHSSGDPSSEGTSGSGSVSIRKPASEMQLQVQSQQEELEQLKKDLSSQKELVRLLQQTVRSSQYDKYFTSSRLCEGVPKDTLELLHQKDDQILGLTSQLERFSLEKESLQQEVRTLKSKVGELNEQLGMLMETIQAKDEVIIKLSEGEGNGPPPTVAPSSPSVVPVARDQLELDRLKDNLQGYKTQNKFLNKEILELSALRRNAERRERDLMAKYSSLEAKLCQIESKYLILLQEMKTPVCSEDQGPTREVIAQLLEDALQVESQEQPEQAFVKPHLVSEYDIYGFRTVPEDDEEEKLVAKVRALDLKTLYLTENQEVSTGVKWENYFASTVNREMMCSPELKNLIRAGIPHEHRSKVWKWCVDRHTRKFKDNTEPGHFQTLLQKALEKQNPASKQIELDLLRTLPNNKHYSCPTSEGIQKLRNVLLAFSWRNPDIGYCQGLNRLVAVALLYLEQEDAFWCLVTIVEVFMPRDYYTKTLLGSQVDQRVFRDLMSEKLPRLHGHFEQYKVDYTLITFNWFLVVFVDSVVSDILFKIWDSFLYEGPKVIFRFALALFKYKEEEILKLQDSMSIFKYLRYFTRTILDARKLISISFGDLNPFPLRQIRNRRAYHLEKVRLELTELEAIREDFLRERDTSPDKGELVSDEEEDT
inactive: alvocidib -0.023 | Tubastatin A -0.157 | [1] 0.038 | defactinib 0.04 | [2] -0.047 | encorafenib 0.03 | [3] 0.063 | alisertib 0.011 | [4] 0.103 | gefitinib -0.001 | lapatinib 0.076 | pictilisib 0.006 | crizotinib 0.041 | [5] 0.007 | duvelisib 0.027 | gandotinib -0.096 | tozasertib -0.005 | doramapimod 0.007 | bafetinib -0.057 | [6] 0.052

TTL (UniProt Q8NG68)
active: duvelisib 0.356
inactive: alvocidib 0.112 | Tubastatin A -0.143 | [1] 0.015 | defactinib -0.065 | [2] 0.001 | encorafenib 0.079 | [3] 0.144 | alisertib -0.027 | [4] 0.019 | gefitinib 0.112 | lapatinib -0.015 | pictilisib -0.057 | crizotinib -0.067 | [5] 0.096 | gandotinib -0.033 | tozasertib -0.112 | doramapimod -0.011 | bafetinib -0.091 | [6] -0.048

TCF12 isoform 3 (UniProt Q99081)
inactive: alvocidib -0.045 | Tubastatin A -0.129 | [1] 0.009 | defactinib -0.007 | [2] -0.013 | encorafenib 0.039 | [3] -0.043 | alisertib 0.004 | [4] -0.025 | gefitinib 0.028 | lapatinib -0.047 | pictilisib 0.055 | crizotinib 0.034 | [5] -0.038 | duvelisib 0.025 | gandotinib 0.056 | tozasertib 0.023 | doramapimod -0.011 | bafetinib -0.11 | [6] -0.001

TPM3 isoform 3 (UniProt P06753)
inactive: alvocidib -0.202 | Tubastatin A -0.049 | [1] 0.028 | defactinib 0.074 | [2] -0.137 | encorafenib -0.014 | [3] -0.039 | [4] -0.001 | lapatinib -0.009 | crizotinib 0.095 | duvelisib 0.011 | gandotinib 0.176 | tozasertib 0.143 | doramapimod 0.027 | [6] 0.202
active: [5] -0.411
